This note sets out measurements from PubChem BioAssay (EPA / NIEHS).

Assay [1] can be described thus: CCTE_Harrill_HTTr_Apoptosis_MCF7: CCTE's 6-hour Apoptosis Assessment for the High-Throughput Transcriptomics (HTTr) Platform, in MCF-7 cells cultured in DMEM + 10% fetal bovine serum, Harrill Lab (AID 2284011). A digest of the protocol:
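High-content imaging of CellEvent Caspase 3/7 Green signal follows a six-hour exposure, with eight concentrations per chemical. MCF-7 cells grown in DMEM plus 10% fetal bovine serum; activity fitted in both directions against DMSO.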

The nature of assay [2]: CCTE_Shafer_MEA_dev_AB: CCTE's Alamar Blue Assay for Cytotoxicity in the Neural Network Formation Assay, Shafer Lab (AID 2284083; active = hit-call score of the fitted dose curve at least 0.9, where 1 is the maximum;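 also: twelve days of exposure from plating with re-dosing on DIV 5 and 9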). The procedure, abridged:
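Primary rat cortical neurons on PEI-coated 48-well MEA plates, 1.5 x 10^5 cells/well in laminin drop; compound exposure from day 0 of plating for twelve days, renewed at medium changes on DIV 5 and 9. Viability read as resazurin reduction by fluorescence, relative to DMSO.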
(In general: Resazurin is reduced to fluorescent resorufin, in cell work by metabolically active cells.)

The nature of assay [3]: UKN2_HCS_IMR90_neural_migration: University of Konstanz (UKN) Leist Lab Neural Crest Cell Migration Assay in human induced IMR90 Pluripotent Stem Cells (UKN2) (AID 2284204). Conditions: actives raise or lower the signal. A digest of the protocol:
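High-content imaging of calcein-AM and Hoechst stained cells quantifies migration into a stopper-defined gap after 24 h compound exposure. Neural crest cells from IMR90 iPSC migrated 24 h in EGF/FGF N2-S medium before dosing; DMSO baseline.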

The nature of assay [4]: IUF_NPC1b_proliferation_BrdU_72hr: Leibniz Research Institute for Environmental Medicine (IUF) 72-hour Neural Progenitor Cell Bromodeoxyuridine (BrdU) Proliferation Assay (NPC1b) (AID 2284207). The procedure, abridged: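 Human fetal cortex-derived (GW 16-19) neural progenitor spheres, 0.25-0.35 mm, one per well in EGF/FGF proliferation medium, exposed to compound for 72 h at 37C, pH 7.2-7.6. BrdU incorporation over the final 16 h read by luminescence ELISA, relative to DMSO.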

Assay [5] in a line: IUF_NPC1a_proliferation_area_72hr: Leibniz Research Institute for Environmental Medicine (IUF) 72-hour Neural Progenitor Cell Proliferation Area Assay (NPC1a) (AID 2284208). A digest of the protocol:
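Proliferation read as increase in sphere area by phase-contrast imaging over 72 h continuous compound exposure (no renewal) of hNPC spheres grown with EGF/FGF at 37C, 5% CO2. Growth-factor withdrawal served as positive control; DMSO as baseline.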

Assay [6] can be described thus: IUF_NPC1_viability_72hr: Viability Assessment at 72 hours in the Leibniz Research Institute for Environmental Medicine (IUF) Neural Progenitor Cell Proliferation Assay (NPC1) (AID 2284209). The procedure, abridged: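 Three-day continuous exposure of human neural progenitor spheres under EGF/FGF-driven proliferation; cell viability scored by alamar blue signal versus DMSO.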

Assay [7] can be described thus: CCTE_Mundy_HCI_Cortical_NOG_NeuriteLength: CCTE's Neurite Outgrowth Assay in rat cortical cells for Neurite Length, Mundy Lab (AID 2284213).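 As to AC50: neurites imaged about 48 to 50 h after chemical exposure began.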 The procedure, abridged:
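First, rat primary cortical cells were plated and, 2 h later, given test chemical as a 1/10 dilution. Finally, βIII-tubulin immunostaining enabled automated imaging of neurite length.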

A short description of assay [8]: CCTE_Mundy_HCI_Cortical_Synap_Neur_Matur_NeuriteLength: CCTE's Synaptogenesis and Neurite Maturation Assay in rat cortical cells for Neurite Length, Mundy Lab (AID 2284214). A digest of the protocol:
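DMSO-normalised neurite length, from high-content imaging of anti-MAP2-stained rat cortical cells fixed at DIV 12. Glia were suppressed with AraC (DIV 5) before chemical exposure from DIV 7.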

The nature of assay [9]: CCTE_Mundy_HCI_Cortical_Synap_Neur_Matur_NeuriteSpotCountPerNeuron: CCTE's Synaptogenesis and Neurite Maturation Assay in rat cortical cells for Neurite Spot Count per Neuron Count, Mundy Lab (AID 2284215). The procedure, abridged: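 High-content imaging counts synaptophysin puncta along MAP2-labelled neurites per neuron after chemical exposure of rat cortical cells from DIV 7 to termination at DIV 12 (AraC added DIV 5). Loss of signal relative to DMSO.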

Assay [10] in a line: CCTE_Mundy_HCI_Cortical_Synap_Neur_Matur_SynapseCount: CCTE's Synaptogenesis and Neurite Maturation Assay in rat cortical cells for Synapse Count, Mundy Lab (AID 2284218). The procedure, abridged: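 Endpoint: synapses/neuron by HCI (synaptophysin puncta on MAP2-labelled neurites, Hoechst nuclei). Rat primary cortical cells, AraC DIV 5, dosed DIV 7, fixed DIV 12; DMSO negative control.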

Assay [11] is described as follows: UKN2_HCS_IMR90_cell_viability: Viability Assessment in the University of Konstanz (UKN) Leist Lab Neural Crest Cell Migration Assay in human induced IMR90 Pluripotent Stem Cells (UKN2) (AID 2284233).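 Also: cells exposed to compound for 24 h after a 24 h migration phase.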 A digest of the protocol:
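After calcein-AM/Hoechst staining, viability is quantified by high-content fluorescence imaging, relative to DMSO, in iPSC (IMR90)-derived neural crest cells. Exposure lasts 24 h, starting after a 24 h migration period on PLO/laminin/fibronectin coating.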

A short description of assay [12]: IUF_NPC2c_oligodendrocyte_migration_120hr: Leibniz Research Institute for Environmental Medicine (IUF) 120-hour Neural Progenitor Cell Migration Assay for Oligodendrocyte Migration (NPC2c) (AID 2284297).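 Also: O4-positive oligodendrocyte migration distance divided by radial glia migration distance.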 A digest of the protocol:
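Exposure runs 5 days from differentiation onset at 37C, seven concentrations plus solvent control, DMSO at most 0.1%, applied to primary hNPC spheres on laminin. After fixation, O4 immunostaining gives oligodendrocyte distance from the sphere core, relative to radial glia migration.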

Assay [13] can be described thus: IUF_NPC2a_radial_glia_migration_120hr: Leibniz Research Institute for Environmental Medicine (IUF) 120-hour Neural Progenitor Cell Migration Assay for Radial Glia Migration (NPC2a) (AID 2284298). A digest of the protocol:
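Migration distance in um, sphere core edge to migration-area edge, derived by nuclei-density algorithm from Hoechst images after 120 h compound exposure. Primary hNPC spheres differentiated on poly-D-lysine/laminin in N2 medium, 37C; medium half-replaced day 3.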

Assay [14] is described as follows: IUF_NPC2a_radial_glia_migration_72hr: Leibniz Research Institute for Environmental Medicine (IUF) 72-hour Neural Progenitor Cell Migration Assay for Radial Glia Migration (NPC2a) (AID 2284299). A digest of the protocol:
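Spheres of human primary neural progenitors migrate on poly-D-lysine/laminin under compound exposure at 37C, 5% CO2. The 72 h radial glia migration distance comes from brightfield images, measured manually.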

A short description of assay [15]: IUF_NPC2b_neuronal_migration_120hr: Leibniz Research Institute for Environmental Medicine (IUF) 120-hour Neural Progenitor Cell Migration Assay for Neuron Migration (NPC2b) (AID 2284300). The procedure, abridged: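 TUBB3-positive neurons are imaged after 120 h of differentiation, and their mean distance from the sphere edge is normalised to radial glia migration. Single 0.3 mm fetal hNPC spheres on poly-D-lysine/laminin received 7 compound concentrations, ≤0.1% DMSO, refreshed at day 3.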

Assay [16] can be described thus: IUF_NPC3_neuronal_differentiation_120hr: Leibniz Research Institute for Environmental Medicine (IUF) 120-hour Neuronal Differentiation Assay (NPC3) (AID 2284301). A digest of the protocol:
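Value is percent TUBB3-positive neurons among Hoechst-stained nuclei in the migration area, scored by trained CNN after 120 h differentiation. Primary hNPC spheres on poly-D-lysine/laminin, N2 medium, continuous dosing from day 0, half-refeed day 3; DMSO reference.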

Assay [17] in a line: IUF_NPC4_neurite_length_120hr: Leibniz Research Institute for Environmental Medicine (IUF) 120-hour Neuronal Morphology Assay for Neurite Length (NPC4) (AID 2284302). A digest of the protocol: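 Neurite length, the mean in um across TUBB3-stained neurons, is derived by skeletonization of high-content images after 120 h differentiation. Compound exposure, 7 concentrations plus solvent control, ran from plating of hNPC spheres on poly-D-lysine/laminin, with medium half-replaced on day 3.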

Assay [18] in a line: IUF_NPC2-5_cytotoxicity_72hr: Cytotoxicity Assessment at 72 hours in the Leibniz Research Institute for Environmental Medicine (IUF) Neural Progenitor Cell Migration and Differentiation Assay for Cytotoxicity (NPC2-5) (AID 2284306; active = hit-call score of the fitted dose curve at least 0.9, where 1 is the maximum;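 also: LDH release into supernatant measured by resorufin fluorescence marking membrane damage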). The procedure, abridged: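 Membrane-integrity cytotoxicity at 72 h, read as LDH-driven resorufin fluorescence in supernatant. hNPC spheres from fetal cortex differentiate on coated plates in N2 medium, 37C, 5% CO2; seven serial compound concentrations plus solvent control (DMSO ≤0.1%).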

A short description of assay [19]: IUF_NPC2-5_cell_number_120hr: Cell Number Assessment at 120 hours in the Leibniz Research Institute for Environmental Medicine (IUF) Neural Progenitor Cell Migration and Differentiation Assay (NPC2-5) (AID 2284308).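 Also: count of Hoechst-stained nuclei in migration zone around plated human neural progenitor spheres.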 The procedure, abridged:
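Counting of all Hoechst-stained nuclei in the migration area at 120 h, versus DMSO control. Primary hNPC spheres differentiated on poly-D-lysine/laminin in N2 medium at 37C, dosed from day 0 (7 concentrations, DMSO ≤0.1%), half-refed day 3.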

Assay [20] is described as follows: IUF_NPC2-5_viability_120hr: Viability Assessment at 120 hours in the Leibniz Research Institute for Environmental Medicine (IUF) Neural Progenitor Cell Migration and Differentiation Assay (NPC2-5) (AID 2284312). The procedure, abridged:
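Alamar blue resorufin fluorescence read after 5 days of differentiation, with compound present from day 0 and replenished at day 3. Primary hNPC spheres on laminin-coated plates, 37C; seven concentrations plus solvent control, fitted against DMSO.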

Inconclusive results are not listed. Active and inactive are the calls of the source. The calls were made as follows, unless noted: active = hit-call score of the fitted dose curve at least 0.9, where 1 is the maximum; inactive = score below 0.9.

As to `O=C1CCO1`, in assay [1], the outcome was inactive.

`COP(=O)(OC)SCN1C(=O)c2ccccc2C1=O`: the result in [2], in assay [3], in assay [5], in [6], in assay [7] and in [8] was inactive. The compound was classed as inactive in assay [9], in assay [10], in [11], in assay [12], in [13] and in assay [14]. Moreover, the compound was classed as inactive in assay [15], in [16], in [17], in assay [18], in [19] and in assay [20]. In addition, the AC50 in [4] was 24800 nM (active).

On to `FC(F)(F)c1ccc(OCCCOc2c(Cl)cc(OCC=C(Cl)Cl)cc2Cl)nc1`, for which the result in [1] was inactive.

As to `NCCc1cc(O)c(O)cc1O`, in assay [2], the AC50 is 9870 nM (active).

On to `CC(=O)[O-].CC(=O)[O-].O.O.O.[Pb+2]`, for which the AC50 in assay [2] was 24000 nM (active); in assay [3], 32800 nM (active). Also, the compound was classed as inactive in [4], in assay [5], in assay [6], in assay [7], in [8] and in assay [9]. The compound was called inactive in assay [10], in assay [11], in assay [12], in [13], in assay [14] and in assay [15]. In addition, the outcome in assay [16], in assay [17], in [18], in assay [19] and in [20] was inactive.

For `O=[As]O`, the AC50 is 1820 nM (active) in assay [2]; 2030 nM (active) in [4]; 2960 nM (active) in assay [6]; 2480 nM (active) in assay [7]; 6450 nM (active) in assay [8]; 5000 nM (active) in [9]. For the same compound, the figures for the AC50 in assay [10], in assay [13] and in assay [17] were 5000 nM (active), 805 nM (active) and 752 nM (active), respectively. The compound was classed as inactive in assay [12], in assay [14], in [15], in assay [16], in assay [18] and in assay [19]. Also, the compound was classed as inactive in assay [20].

As for `CNC(=O)Oc1cccc(C(C)C)c1`, in [1], the outcome was inactive.

With `O=C1N[C@@H]2C(=C[C@H](O)[C@@H](O)[C@H]2O)c2cc3c(c(O)c21)OCO3`, the half-maximal activity concentration (AC50) in assay [3] is 47 nM (active); in assay [4], 21.6 nM (active); in assay [5] it was 23.7 nM (active); in [6], 38.3 nM (active); in assay [11] it was 218 nM (active); in assay [13], 37 nM (active). Moreover, the concentration at half-maximal activity (AC50) in assay [14] was 45 nM (active); in assay [16], 11.1 nM (active); in assay [17], 14.8 nM (active); in [19], 26.7 nM (active); in assay [20] it was 24.2 nM (active). In addition, the call in [12], in assay [15] and in [18] was inactive.

For `CC1(C)C(C=C(Cl)Cl)[C@H]1C(=O)O[C@H](C#N)c1cccc(Oc2ccccc2)c1` (stereo not given in full), the outcome in assay [3], in assay [4], in assay [5], in assay [6], in assay [11] and in assay [12] was inactive. In addition, the outcome in assay [13], in assay [14], in assay [15], in assay [16], in assay [17] and in [18] was inactive. Also, the result in assay [19] and in assay [20] was inactive.

For `CC(C)CC(C)c1sccc1NC(=O)c1cn(C)nc1C(F)(F)F` (stereo not given), the AC50 is 65600 nM (active) in assay [3], 77100 nM (active) in assay [11] and 10000 nM (active) in assay [13]. The outcome in assay [4], in assay [5], in assay [6], in assay [12], in assay [14] and in assay [15] was inactive. Moreover, the result in assay [16], in assay [17], in assay [18], in [19] and in assay [20] was inactive.

Turning to `CN1CC=C(c2ccccc2)CC1`, the outcome in [3] and in assay [11] was inactive.

In the case of `C=CCN1CC[C@]23c4c5ccc(O)c4O[C@H]2C(=O)CC[C@@]3(O)[C@H]1C5`, the result in [7], in [8], in assay [9] and in assay [10] was inactive.

With `O=[As](O)(O)O`, the compound was called inactive in [3]. For the same compound, the AC50 in assay [11] was 104000 nM (active).

For `Clc1cc(Cl)c(-c2cc(Cl)c(Cl)c(Cl)c2Cl)cc1Cl`, the figures for the AC50 in assay [3] and in assay [11] were 5570 nM (active) and 13300 nM (active), respectively.

In general, AC50 refers to the concentration at which the activity in the assay is half-maximal.
